Records with an inconclusive call do not appear. Entries that show only a call come without a potency. Unmarked numbers belong to inactive results. Active and inactive are the calls of the source. Calls follow the shape of the full dose curve.

A short description of this test: qHTS assay to identify small molecule antagonists of the sonic hedgehog signaling (Shh) pathway (AID 1259369). Also: nearly all actives have a fitted effect of over 45% in size. Particulars: NIH/3T3 Gli1-Luc reporter, Shh antagonist, luminescence 24 h; series mostly up to 92.4 µM; activity change, negative = inhibition: at the top concentration. The text has this: U.S. Tox21 Program National Center for Advancing Translational Sciences [NCATS] NIH Chemical Genomics Center [NCGC] U.S. Environmental Protection Agency [EPA] National Institutes of Environmental Health Sciences [NIEHS] National Toxicology Program [NTP] U.S. Food and Drug Administration [FDA] Tox21 Assay Overview: The sonic hedgehog (Shh) pathway is essential for normal embryonic development. Dysregulation of the Shh pathway can cause severe developmental defects in organs. Therefore chemicals that interfere with the pathway are potential developmental toxicants. A cell line designated 3T3Gli1-Luc (DMB/OARSA/CFSAN/FDA, Laurel, MD), a NIH/3T3 derived clone containing stably integrated Gli1-Luc reporter is used to detect chemical interference of the Shh pathway, by changes in the expression of the firefly Luc gene under the control of the Gli1 transcriptional response element. This cell line was used to screen Tox21 libraries for identifying and prioritizing the potential developmental toxicants that interfere Shh pathway. Conditioned medium-stimulated mode was used to screen for chemicals inhibiting Shh signaling.
Tox21 Assay Protocol Summary: 3T3 Gli1-Luc cells were dispensed at 2,000 per well in 5uL of culture medium into white solid bottom 1536-well plates (Greiner Bio-One, Monroe, NC) using a Multidrop Combi (Thermo Scientific, Waltham, MA) dispenser. The assay plates were incubated at 37 C and 5% CO2 for 4hr, and then 23nL of compounds dissolved in DMSO and positive control were transferred using a Pintool station (Wako, San Diego, CA). The compound transfer was followed by the addition of 1ul conditioned medium or assay buffer using two separate tips of Flying Reagent Dispenser (FRD, Aurora Discovery, San Diego, CA). The assay plates were incubated at 37C and 5% CO2 for 24hr. For luciferase read, 4uL of Amplite Luciferase reporter gene assay reagent (AAT Bioquest, Inc. Sunnyvale, CA) was added to each well of the assay plates using FRD and incubated at room temperature for 30min. The luminescence signal was measured using a ViewLux plate reader (Perkin Elmer, Shelton, CT).
A general note: qHTS replaces the single test concentration by a dilution series.
As for `CCCCC(C=O)CC` (stereo not given), the Potency entry is “inactive”. The same measure, in the same setting: next, `N#Cc1ccccc1`: “inactive”; `O=C(O)Cn1c(=O)n(Cc2ccc(Br)cc2F)c(=O)c2ccc(Cl)cc21`: “inactive”; `CCc1ccccc1CC`: “inactive”. On to `CCCCCCCCCCO`, for which the “activity change, negative = inhibition” value was -9.24%. On to `CCO[Si](CCC#N)(OCC)OCC`, for which the Potency entry was “inactive”. The same measure, in the same setting: as for `CCOC(=O)c1ccc(N)cc1`, the entry is “inactive”; as for `O=C1C(c2[nH]c3ccccc3c2O)=Nc2ccccc21`, “inactive”. Still for that read-out and setting: next, `O=C(O)c1ccccc1C(=O)O`: “inactive”; `COc1ccc(OC)cc1`: “inactive”. The same measure, in the same setting: next, `COc1ccc([N+](=O)[O-])cc1N`: “inactive”; `COc1ccccc1OCC(O)CO` (stereo not given): “inactive”. In the case of `C=CC(=O)OCCC(=O)O`, the “activity change, negative = inhibition” value is -18.7%.

Consider `CCCCCCCO`, for which the Potency result was “inactive”.

Take `CC(=O)OCc1ccccc1`: the Potency entry was “inactive”.

For the compound `CCCCOC(=O)c1ccc(N)cc1`, the Potency result was “inactive”. On the same count and under the same terms, as for `O=C1c2ccccc2CCc2ccccc21`, the entry is “inactive”. Consider `CC(C)(C)c1cc(Cc2cc(C(C)(C)C)c(O)c(C(C)(C)C)c2)cc(C(C)(C)C)c1O`, for which the “activity change, negative = inhibition” value is 12.6%. Still for that read-out and setting: as for `NCCCCCCN`, the figure is -8.29%. Turning to `CCCCCCCC=O`, the Potency result was “inactive”. Still for that read-out and setting: next, `CCOCC(=O)O`: “inactive”; `c1ccc2c(c1)Cc1ccccc1-2`: “inactive”.

As for `C=CC[N+](C)(C)CC=C`, the “activity change, negative = inhibition” value is 17.5%. On to `Clc1ccccn1`, for which the Potency result was “inactive”. Turning to `CN1C(=O)CC[C@H]1c1cccnc1`, the Potency result was “inactive”. The same measure, in the same setting: as for `N[C@H](Cc1c[nH]c2ccccc12)C(=O)O`, the entry is “inactive”. Same read-out and setting: next, `C=Cc1ccc(C)cc1`: “inactive”. Take `C=CCc1ccc(OC)c(OC)c1`: the “activity change, negative = inhibition” value is -7.69%. As for `CC(=O)OC1CC(C)OC(C)O1` (stereo not given), the Potency entry is “inactive”. Consider `CCCCCCCCCCCC(=O)OC`, for which the Potency result is “inactive”. For `NCCN1CCNCC1`, the “activity change, negative = inhibition” value was 64.8%.

Regarding `CC(C)CC(=O)CC(C)CC(C)C` (stereo not given), the Potency entry was “inactive”. On the same count and under the same terms, as for `O=C(OCC1CCC2OC2C1)C1CCC2OC2C1` (stereo not given), the entry is “inactive”; as for `CCOCCOCCOCCO`, “inactive”; as for `NCCNCCN`, “inactive”. Same read-out and setting: next, `COc1cc(OC)c(C(=O)CCCN2CCCC2)c(OC)c1`: “inactive”.

In the case of `O=C(O)CCCCCCCCC(=O)O`, the Potency result was “inactive”. As for `O=C(O)c1ccc(C(=O)O)c(C(=O)O)c1`, the Potency entry was “inactive”.

As for `CCOC(=O)n1ccn(C)c1=S`, the Potency result is “inactive”.

For the compound `CC(=O)c1ccc(O)cc1`, the “activity change, negative = inhibition” value was 0.38%.

The values above are taken from PubChem BioAssay (Tox21).
